This is an account of results in PubChem BioAssay AID1851 (National Center for Advancing Translational Sciences (NCATS), 2009).

Several values for one entry are separate records, joined by “and”; a condition that tells them apart may be missing. Equal values may be shown once. The campaign covered roughly 16,000 compounds. About 5,800 (36%) were called active. About 23% were inconclusive and are not listed. Calls follow the shape of the dose curve; as a rule, active = well fitted curve in the direction sought with a large enough effect; inconclusive = small, poorly fitted or top-dose-only effect, or effect the other way; inactive = no such curve, though single readings can be large or run the other way. The list shows a part of the results.
% is scaled to controls: 0 for no effect and ±100 for the full control effect.

Sequence of Cytochrome P450 2C19 (Homo sapiens) (P33261 whole entry, looked up): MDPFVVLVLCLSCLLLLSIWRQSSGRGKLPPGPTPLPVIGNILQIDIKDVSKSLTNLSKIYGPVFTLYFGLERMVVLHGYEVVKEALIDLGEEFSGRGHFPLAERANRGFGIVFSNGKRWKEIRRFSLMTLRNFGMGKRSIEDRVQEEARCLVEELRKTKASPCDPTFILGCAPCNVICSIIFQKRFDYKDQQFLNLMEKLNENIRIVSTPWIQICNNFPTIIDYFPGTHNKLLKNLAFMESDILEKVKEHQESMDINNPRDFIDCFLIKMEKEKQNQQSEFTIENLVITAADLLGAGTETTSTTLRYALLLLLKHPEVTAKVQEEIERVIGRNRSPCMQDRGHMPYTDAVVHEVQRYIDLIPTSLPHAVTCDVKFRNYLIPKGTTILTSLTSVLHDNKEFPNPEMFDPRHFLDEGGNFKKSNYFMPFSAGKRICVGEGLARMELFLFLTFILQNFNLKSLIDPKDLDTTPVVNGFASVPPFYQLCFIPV

The assay addresses Cytochrome P450 2C19 (Homo sapiens) (UniProt P33261). In words: Cytochrome panel assay with activity outcomes. The settings on record: recombinant CYP, pro-luciferin dealkylation, luminescence, p450-cyp2c19; series mostly up to 57.1 µM; activity, negative = inhibition: at the top concentration.
`Cc1ccc(C2/C(=C(/O)c3ccc(Cl)cc3)C(=O)C(=O)N2CC2CCCO2)o1` (stereo unspecified): the “activity, negative = inhibition” value is -16.5% (inactive).

In the case of `O=[N+]([O-])c1ccc(C2=Nn3c(nnc3-c3ccc(Cl)cc3)SC2)o1`, the AC50 is 2.51 µM (active).

Regarding `CCOc1ccc(N/N=C(/C#N)C(N)=O)cc1`, the AC50 was 4.47 µM (active).

Take `COC(=O)[C@@]1(Cc2ccccc2)[C@H]2c3cc(C(=O)N4CCCC4)n(Cc4ccc(O)c(OC)c4)c3C[C@H]2CN1C(=O)c1ccccc1`: the AC50 is 0.501 µM (active).

Regarding `COc1ccc(C(=O)NC(CO)c2nnc(SCc3ccc(Cl)c(Cl)c3)n2C)cc1` (stereo unspecified), the AC50 is 15.8 µM (active).

For `Cc1ccc(-n2c3c(c(=O)[nH]c2=O)C(NS(=O)(=O)c2ccc(C)cc2)(C(F)(F)F)C(=O)N3)cc1` (stereo unspecified), the “activity, negative = inhibition” value was -17.4% (inactive).

Take `O=C1CCCN1CC(O)CS(=O)(=O)c1ccccc1` (stereo unspecified): the “activity, negative = inhibition” value was -6.21% (inactive).

As for `COc1ccc2oc(=O)c(C(=O)Oc3ccc(NC(C)=O)cc3)cc2c1`, the AC50 was 15.8 µM (active).

For `ON(CCc1ccccn1)Cc1ccccc1`, the activity, negative = inhibition was -32.5% [at 11.4 µM] (inactive).

On to `CC(Sc1nc(NCc2ccccc2)nc(N(C)C)n1)C(=O)Nc1ccccc1` (stereo unspecified), for which the AC50 is 0.794 µM (active).

In the case of `CCOc1ncccc1C(=O)OCC(=O)Nc1cc(C)ccc1C`, the AC50 is 5.01 µM (active).

On to `O=C(O)C1CCN(c2ncnc3ccc(-c4ccccc4C(F)(F)F)cc23)CC1`, for which the “activity, negative = inhibition” value was 7.46% (inactive).

In the case of `CC(=O)Nc1ccc(S(=O)(=O)c2ccc(N)cc2)cc1`, the AC50 is 15.8 µM (active).

With `O=C(NCC(c1cccnc1)N1CCOCC1)Nc1ccccc1` (stereo unspecified), the AC50 is 17.8 µM (active).

On to `N#CC(c1ccccc1F)(c1ncc(C(F)(F)F)cc1Cl)N1CCOCC1` (stereo unspecified), for which the AC50 was 11.2 µM (active).

`COc1ccc(NC(=O)CSc2nc(C)c3c(c2C#N)CCCC3)cc1`: the AC50 was 1.12 µM (active).

On to `O=C(CN(c1ccccc1)S(=O)(=O)c1ccccc1[N+](=O)[O-])NN=C1CCCCCCC1`, for which the concentration at half-maximal activity (AC50) was 0.794 µM (active).

Turning to `CC(=O)NC1=NC(=O)CS1`, the “activity, negative = inhibition” value is -12.1% (inactive).

For `COc1ccc(CNC(=O)C2CC(c3ccc(OC)cc3)=NO2)cc1` (stereo unspecified), the “activity, negative = inhibition” value is -2.25% (inactive).

For the molecule `c1nc(NC2CCNCC2)c2cc(-c3ccoc3)ccc2n1`, the “activity, negative = inhibition” value is -44.8% (inactive).

For the molecule `CCC[C@@H]1C[C@@]1(CCC)C(NC(=O)c1ccco1)c1ccc(Cl)cc1` (stereo partly specified), the AC50 is 3.16 µM (active).

Consider `COCC(=O)N1CCC2(CC1)CCN(c1ncccn1)CC2`, for which the “activity, negative = inhibition” value was 29.1% (inactive).

On to `C[N+](C)(CCCCCC[N+](C)(C)CCCN1C(=O)c2cccc3cccc(c23)C1=O)CCCN1C(=O)c2cccc3cccc(c23)C1=O`, for which the “activity, negative = inhibition” value is -15.3% (inactive).

For `Cc1ccc(C)c(NC(=O)Cn2nnc(C(=O)NCc3cccs3)c2N)c1`, the “activity, negative = inhibition” value is -1.93% (inactive).

As for `COC(=O)N1CCC2(CC1)CCN(c1ncccn1)CC2`, the “activity, negative = inhibition” value is 9.12% (inactive).

Take `C=CC[C@@H]1C=C[C@H](O/N=C(\C)CCN2CCc3nc(CC)c(CC)cc3C2)[C@H](CO)O1`: the activity, negative = inhibition was -14% [at 11.4 µM] (inactive).

Consider `Oc1ccc(CNCc2ccccc2)c2cccnc12`, for which the activity, negative = inhibition was -5.63% [at 11.4 µM] (inactive).

`CC(=O)[C@H]1CC[C@@H]2[C@H]3CC=C4C[C@@H](O)CC[C@]4(C)[C@H]3CC[C@]12C`: the AC50 result is “inactive”.

Take `c1ccc(C(c2ccccc2)N2CC3(CCNCC3)C2)cc1`: the “activity, negative = inhibition” value was -26.7% (inactive).

With `Cc1cc(=O)c2cc(Cl)ccc2[nH]1`, the “activity, negative = inhibition” value is -7.25% (inactive).

Consider `Cc1ccccc1/C=C\C1=NCCN1`, for which the “activity, negative = inhibition” value was -25.7% (inactive).

In the case of `O=C(Nc1ccc(Cl)cc1)NC1CCCCC1`, the AC50 was 8.91 µM (active).

As to `O=C(C1CCN(S(=O)(=O)c2cccc3nsnc23)CC1)N1CCN(c2ccccc2F)CC1`, the AC50 was 22.4 µM (active).

For `Nc1cccc(OCc2nc(N)nc(N)c2-c2ccc(Cl)cc2)c1`, the activity, negative = inhibition is -6.77% [at 11.4 µM] (inactive).

As for `Cc1ccc(NC(=O)CSCC(=O)Nc2ccc(N3CCOCC3)c(Cl)c2)cc1`, the AC50 was 14.1 µM (active).

As to `COc1ccc2[nH]cc(CCNc3ncnc4ccc(-c5ccccc5C#N)cc34)c2c1`, the AC50 is 2 µM (active).

Take `COc1ccc(OC)c(C(=O)CSc2nnc(Cc3cccs3)n2CCc2ccccc2)c1`: the concentration at half-maximal activity (AC50) was 1.78 µM (active).

For `COc1ccc(CCN(C)CCC(=O)Nc2c(C)cc(C)cc2C)cc1OC`, the “activity, negative = inhibition” value is 12.6% (inactive).

As to `FC(F)(F)c1ccccc1-c1ccc2ncnc(NC3CC3)c2c1`, the AC50 was 2 µM (active).

Take `Nc1nc(SCC(=O)O)[nH]c(=O)c1N`: the activity, negative = inhibition is 25.5% [at 11.4 µM] (inactive).

Regarding `Cn1cc(-c2nc3cnc(Oc4ccccc4)nc3n(Cc3cccs3)c2=O)c2ccccc21`, the “activity, negative = inhibition” value is -11% (inactive).

Turning to `COc1ccccc1-c1ccc2ncnc(N3CCOCC3)c2c1`, the AC50 was 1.26 µM (active).

For the molecule `N#C/C(=C\NC(=S)c1ccncc1)c1nc2ccccc2s1`, the activity, negative = inhibition is -29.2% [at 11.4 µM] (inactive).

Regarding `CC(C)(C)CC(C)(C)c1ccc(O)c(C[N+](C)(C)[O-])c1`, the activity, negative = inhibition was -6.26% [at 11.4 µM] (inactive).

As for `COc1ccc2c(c1)-c1ccccc1S(=O)(=O)N2C`, the AC50 is 14.1 µM (active).

For `NCCCCCCNS(=O)(=O)c1cccc2c(Cl)cccc12`, the AC50 is 200 nM (active) and 10 nM (active).

For `c1ccc(-c2ccc(N3CCCC4(CCNCC4)C3)cc2)cc1`, the AC50 is 15.8 µM (active).

In the case of `C=CCC(C)(NCc1ccccc1)c1ccco1` (stereo unspecified), the AC50 was 11.2 µM (active).

With `CCCC(=O)N1c2ccccc2C(N(C(C)=O)c2ccccc2)CC1C` (stereo unspecified), the AC50 is 15.8 µM (active).

Consider `COc1ccccc1CNC(=O)c1cc2c(C)nn(Cc3ccc(F)cc3)c2s1`, for which the AC50 was 11.2 µM (active).

Consider `CSc1nc(N)c2ncn([C@H]3O[C@H](COP(=O)(O)OP(=O)(O)O)[C@@H](O)[C@@H]3O)c2n1`, for which the “activity, negative = inhibition” value is -16.9% (inactive).

Turning to `C/C(=N/S(=O)(=O)c1ccc(Cl)c(Cl)c1)OCC(C)(C)C`, the activity, negative = inhibition was 58.8% [at 11.4 µM] (inactive).

With `Cc1ccc2c(c1)N(CC(=O)NCc1cccs1)C(=O)C(C)O2` (stereo unspecified), the half-maximal activity concentration (AC50) is 2.51 µM (active).

Take `COc1cccc(C(=O)N2N=C(c3cccc(OC)c3)CC2(O)C(F)(F)F)c1` (stereo unspecified): the AC50 is 0.794 µM (active).

With `O=S(=O)(c1ccccc1)N1CCC[C@@]2(CCN(Cc3nccs3)C2)C1`, the AC50 is 7.94 µM (active).

In the case of `COc1cccc(NC(=O)c2cc(-c3cccnc3)nc3c(Cl)cccc23)c1`, the AC50 was 6.31 µM (active).

With `COC(=O)c1cccc(C(=O)Nc2ccc(C)cc2)n1`, the AC50 is 11.2 µM (active).

In the case of `CCc1cc(C(=O)OC)c(NC(=O)CCCC(=O)O)s1`, the “activity, negative = inhibition” value was -16.5% (inactive).

Consider `COc1ccccc1CNc1ncnc2ccc(-c3ccccc3OC)cc12`, for which the AC50 is 3.16 µM (active).

Regarding `C=CCn1c(SC(C)C(=O)NCc2ccc3c(c2)OCO3)nc2scc(-c3ccccc3)c2c1=O` (stereo unspecified), the concentration at half-maximal activity (AC50) is 2 µM (active).

For `O=C(O)CC[C@]1(C(=O)O)CCC(=O)c2ccccc21`, the activity, negative = inhibition is 22.5% [at 11.4 µM] (inactive).

As to `CC(=NC1CCCCC1)c1ccccc1O`, the activity, negative = inhibition is 3.59% [at 11.4 µM] (inactive).

Turning to `NCCCCNCCCN`, the AC50 result is “inactive”.

Turning to `C/C(=C\c1ccc(Cl)cc1)C(C)(C)C(=O)O`, the activity, negative = inhibition is -25.9% [at 11.4 µM] (inactive).

With `COCCn1c(=O)c(CCc2ccccc2)nc2cnc(Oc3cccc(Cl)c3)nc21`, the AC50 was 15.8 µM (active).

Consider `CC(C)=CCC/C(C)=C/CO/N=C1/C[C@@H](O)[C@@H](O)[C@@H]2[C@H]3C(=O)N(c4ccc(F)cc4F)C(=O)[C@@H]3CC[C@@H]12`, for which the activity, negative = inhibition was -9.14% [at 11.4 µM] (inactive).

For `CSc1nc(N)nc(SCC(=O)Nc2ccc(Cl)cc2)c1C#N`, the AC50 was 0.708 µM (active).

Consider `NS(=O)(=O)c1ccc(N=Nc2cc3ccccc3c(C(=O)O)c2O)cc1`, for which the activity, negative = inhibition is -28.9% [at 11.4 µM] (inactive).

As to `O=C(CCc1ccccc1)NCc1cccnc1`, the AC50 is 25.1 µM (active).

On to `O=S(=O)(c1ccccc1S(=O)(=O)N1CCCCC1)N1CCCCC1`, for which the AC50 was 22.4 µM (active).

In the case of `Cc1[nH]c(N)nc(=S)c1CCC(=O)O`, the “activity, negative = inhibition” value was 3.33% [at 11.4 µM] (inactive).

For the molecule `COCCNC(=O)CCCCCn1c(=S)[nH]c2ccccc2c1=O`, the AC50 was 22.4 µM (active).

On to `COCCNC(=O)COc1ccc(Oc2ccccc2)cc1`, for which the AC50 was 11.2 µM (active).

For `CC(C)NC(=O)N1CC2(CCN(S(=O)(=O)c3ccccc3)CC2)C1`, the “activity, negative = inhibition” value is 14.7% (inactive).

Take `COc1ccc(COC(=O)N/N=C2/C[C@@H](O)[C@@H](O)[C@@H]3[C@H]4C(=O)N(c5ccc(F)cc5F)C(=O)[C@@H]4CC[C@H]23)cc1`: the activity, negative = inhibition was 31.9% [at 11.4 µM] (inactive).

Turning to `O=C(Nc1ccc(-c2cn3ccccc3n2)cc1)c1cc(Br)ccc1O`, the activity, negative = inhibition is -1.2% [at 11.4 µM] (inactive).

Take `COCCn1c(=O)c(-c2cc(F)cc(F)c2)nc2cnc(N(C)C)nc21`: the “activity, negative = inhibition” value is 38.8% (inactive).

Consider `Cc1ccc(-[n+]2cc(=O)o[nH]2)cc1`, for which the activity, negative = inhibition was -19.9% [at 11.4 µM] (inactive).

Consider `CCCC(=O)NCCc1c2n(c3ccc(OC)cc13)Cc1ccccc1-2`, for which the AC50 is 0.398 µM (active).

Consider `Cn1c(=O)n(CC#N)c2ccccc21`, for which the “activity, negative = inhibition” value is 2.79% (inactive).

Turning to `COc1ccc2[nH]cc(CCNc3ccnc(-c4cccnc4)n3)c2c1`, the AC50 was 1 µM (active).

With `COc1ccc(C2/C(=C(/O)c3ccccc3)C(=O)C(=O)N2c2ccccn2)c(OC)c1` (stereo unspecified), the “activity, negative = inhibition” value is -17.8% (inactive).

As for `CN(C)Cc1cc(O)c(O)c(CN(C)C)c1`, the activity, negative = inhibition is -24% [at 11.4 µM] (inactive).

As to `CCCCCNCc1cccc(Br)c1`, the AC50 was 11.2 µM (active).

`c1ccc(C(c2ccccc2)N2CCCC3(CCNCC3)C2)cc1`: the “activity, negative = inhibition” value is -20.4% (inactive).

As for `O=C(Nc1ccccc1N1CCN(C(=O)c2ccccc2)CC1)c1cc(Br)ccc1Cl`, the AC50 is 3.16 µM (active).

In general, AC50 refers to the midpoint of the concentration-response curve, whichever way the signal moves.
